Article PMC5540273 (PLoS ONE, 2017)

Each compound was assayed on JAK2(JH1domain-catalytic). Conditions: concentration: 1 μM, replicates: in singlicate; n = 1.
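Further: KINOMEscan kinase panel screen.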

SMILES	%Inh
COc1ccc(Nc2nccc(N3CCC(NC(=O)Nc4cccc(OC)c4)C3)n2)cc1 (stereo not shown) [GSK1379742]	26%
Cc1ccc(C)c(NC(=O)NC2CCN(c3ccnc(Nc4ccc(F)cc4)n3)C2)c1 (stereo not shown) [GSK1379720]	0%
c1ccc(-c2n[nH]cc2Nc2ccnc3ccccc23)nc1 [GW694077]	94.2%
COc1cc(Nc2nccc(N3CCC(NC(=O)Nc4cccc(C(C)=O)c4)C3)n2)cc(OC)c1OC (stereo not shown) [GSK1379753]	91.4%
O=C(Nc1cccc(-c2nn3ncccc3c2-c2ccnc(Nc3ccccc3)n2)c1)c1c(F)cccc1F [GSK198271]	2%
c1ccc(-c2cnc3nccnn23)cc1 [AH20685]	0%
Cl.c1ccc(-c2ccc3c(Nc4ccc5[nH]ncc5c4)ccnc3c2)nc1 [GW440137]	36%
Fc1ccc(-c2ncn(C3CCNCC3)c2-c2ccnc(Oc3ccc(-c4ccccc4)cc3)n2)cc1 [SB-245391]	50%
Clc1ccc(-c2nn3ncccc3c2-c2ccnc(Nc3ccc4c(c3)OCCO4)n2)cc1 [GW829116]	2%
Cc1ccc(F)c(C(=O)Nc2cccc(-c3nn4ccccc4c3-c3ccnc(Nc4cccc(F)c4)n3)c2)c1F [GSK361061]	8%
CNC(=O)c1ccccc1Nc1nc(Nc2ccc(N3CCOCC3)cc2)ncc1Cl.Cl [GSK1576028]	99%
Cc1cccc(Nc2nc(N[C@H]3CCNC3)ncc2C(N)=O)c1.Cl [GSK2197149]	58%
CCn1c(-c2nonc2N)nc2c(C#CC(C)(C)O)nc(OC[C@H](N)c3ccccc3)cc21 [GSK943949]	8%
